Reference: PubChem BioAssay
“And” between values parts separate entries of the source, which are not always exact repeats. Equal entries are not always repeated. Records with an inconclusive call do not appear. The source made the active and inactive calls.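 Rule for the calls, unless noted: active = normalized viability below 100% at a tested concentration; inactive = the rest.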

Tests used:
[1] = growth inhibition of DIPG glioma cells, dose response, cell-based, SU-DIPG-XVII, MIPE5.0, CellTiter-Glo, qHTS (AID 1347060; cut-off not given, nearly all actives have AC50 up to about 26 µM;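 note: cells exposed to compound for 48 hours before viability readout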); details: SU-DIPG-XVII viability, CellTiter-Glo ATP luminescence
[2] = growth inhibition of DIPG glioma cells, dose response, cell-based, SU-DIPG-IV, MIPE4.0, CellTiter-Glo, qHTS (AID 1347063; cut-off not given, nearly all actives have AC50 up to about 30 µM;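 note: compound exposure lasted 48 hours before the viability readout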); details: SU-DIPG-IV viability, CellTiter-Glo ATP luminescence
[3] = growth inhibition of DIPG glioma cells, dose response, cell-based, SU-DIPG-XIII, MIPE5.0, CellTiter-Glo, qHTS (AID 1347064; cut-off not given, nearly all actives have AC50 up to about 23 µM;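 note: cells exposed to compound for 48 hours before the viability read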); details: SU-DIPG-XIII viability, CellTiter-Glo ATP luminescence
[4] = viability loss in pontine glioma line – cell-based, SU-DIPG-XXV, MIPE5.0, CellTiter-Glo, qHTS, dose response (AID 1347065; cut-off not given, nearly all actives have AC50 up to about 26 µM;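 note: cells exposed to compound for 48 hours before ATP readout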); details: CellTiter-Glo ATP luminescence
[5] = SU-DIPG-VI glioma cell viability, MIPE4.0 library, CellTiter-Glo luminescence, qHTS (AID 1347066; cut-off not given, nearly all actives have AC50 up to about 30 µM;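 note: cells exposed to compound for 48 hours before readout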); details: CellTiter-Glo ATP luminescence
[6] = JHH-DIPG-1 glioma cell viability, MIPE5.0 library, CellTiter-Glo luminescence, qHTS (AID 1347067; cut-off not given, nearly all actives have AC50 up to about 26 µM;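 note: cells exposed to compound for 48 hours before readout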); details: JHH-DIPG-1 glioma viability, CellTiter-Glo ATP luminescence
[7] = SU-DIPG-XXV glioma cell viability, MIPE5.0 library, qHTS (AID 1347068; cut-off not given, nearly all actives have IC50 up to about 30 µM;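 note: cells exposed to compound for 48 hours before viability readout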)
[8] = sensitizers of A549 cells to miR-34 induction, primary screen, imaging, A549 dox-inducible miR-34, nuclei and caspase counts (AID 1347080;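 active = compounds whose cell count with miR-34 switched on is under 0.7 times the count with it off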); details: A549 miR-34 inducible, Hoechst nuclei count, 48 h
[9] = survival rescue of mitochondrial mutant cells in low glucose, primary screen, MELAS cybrids, Rieske KO mouse fibroblasts, CellTiter-Glo (AID 1508586;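 active = mean z-score across replicates of 1.96 or higher in either the MELAS or the Rieske mutant cell line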;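 note: z relative to plate mean and SD of compound and empty wells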)
[10] = ovarian cancer cell viability with rucaparib, profiling panel, oncology-focused library, rucaparib conditional (AID 1508598); details: patient-derived ovarian cancer cells, CellTiter-Glo viability, 144 h, stronger effect = lower value
[11] = growth inhibition of DIPG glioma cells, dose response, cell-based, JHH-DIPG-1, MIPE4.0, CellTiter-Glo, qHTS (AID 1347062; cut-off not given, nearly all actives have AC50 up to about 27 µM); details: JHH-DIPG-1 viability, CellTiter-Glo ATP luminescence

N#Cc1c(NC(=O)c2cccc3ccccc23)sc2c1CCCC2
0.427: fold change ([8]; measured here: relative caspase fold change +Dox/-Dox)
1320: cell count ([8]; measured here: total cells with miR-34 induction, stronger effect = lower value)
inactive: outcome [5] | fold change ([8]; stronger effect = lower value, cell number ratio, induced over uninduced) 1.02 | z-score ([9]; MELAS cybrid survival, CellTiter-Glo 48 h, stronger effect = higher value) -0.44 and 1.09 | viability ([10]; at 0.000305 µM, OCI-C5x cells, with rucaparib 10 µM, 100% = cells with rucaparib alone) 117% | viability ([10]; at 0.000305 µM, OCI-C5x cells, without rucaparib) 105% | viability ([10]; at 0.000305 µM, OCI-P5x cells, without rucaparib) 102% | viability ([10]; at 0.00122 µM, OCI-C5x cells, with rucaparib 10 µM, 100% = cells with rucaparib alone) 129% | viability ([10]; at 0.00122 µM, OCI-C5x cells, without rucaparib) 120% | viability ([10]; at 0.00122 µM, OCI-P5x cells, without rucaparib) 109% | viability ([10]; at 0.00488 µM, OCI-C5x cells, with rucaparib 10 µM, 100% = cells with rucaparib alone) 113% | viability ([10]; at 0.00488 µM, OCI-C5x cells, without rucaparib) 109% | viability ([10]; at 0.00488 µM, OCI-P5x cells, with rucaparib 20 µM, 100% = cells with rucaparib alone) 102% | viability ([10]; at 0.0195 µM, OCI-C5x cells, with rucaparib 10 µM, 100% = cells with rucaparib alone) 108% | viability ([10]; at 0.0195 µM, OCI-C5x cells, without rucaparib) 116% | viability ([10]; at 0.0195 µM, OCI-P5x cells, without rucaparib) 103% | viability ([10]; at 0.0781 µM, OCI-C5x cells, with rucaparib 10 µM, 100% = cells with rucaparib alone) 118% | viability ([10]; at 0.0781 µM, OCI-C5x cells, without rucaparib) 109% | viability ([10]; at 0.0781 µM, OCI-P5x cells, without rucaparib) 102% | viability ([10]; at 0.313 µM, OCI-C5x cells, with rucaparib 10 µM, 100% = cells with rucaparib alone) 119% | viability ([10]; at 0.313 µM, OCI-C5x cells, without rucaparib) 110% | viability ([10]; at 0.313 µM, OCI-P5x cells, with rucaparib 20 µM, 100% = cells with rucaparib alone) 105% | viability ([10]; at 0.313 µM, OCI-P5x cells, without rucaparib) 100% | viability ([10]; at 1.25 µM, OCI-C5x cells, without rucaparib) 106%
1290: cell count ([8]; measured here: total cells without miR-34 induction)
0.237 and -1.54: z-score ([9]; Rieske KO mouse fibroblast survival, CellTiter-Glo 72 h)
active: AC50 [1] 372 nM | AC50 [2] 418 nM | AC50 [3] 1320 nM | AC50 [4] 833 nM | AC50 [6] 263 nM | IC50 [7] 235 nM | viability ([10]; at 0.000305 µM, OCI-P5x cells, with rucaparib 20 µM, 100% = cells with rucaparib alone) 96% | viability ([10]; at 0.00122 µM, OCI-P5x cells, with rucaparib 20 µM, 100% = cells with rucaparib alone) 95.3% | viability ([10]; at 0.00488 µM, OCI-P5x cells, without rucaparib) 97.3% | viability ([10]; at 0.0195 µM, OCI-P5x cells, with rucaparib 20 µM, 100% = cells with rucaparib alone) 98.6% | viability ([10]; at 0.0781 µM, OCI-P5x cells, with rucaparib 20 µM, 100% = cells with rucaparib alone) 97.5% | viability ([10]; at 1.25 µM, OCI-C5x cells, with rucaparib 10 µM, 100% = cells with rucaparib alone) 72.9% | viability ([10]; at 1.25 µM, OCI-P5x cells, with rucaparib 20 µM, 100% = cells with rucaparib alone) 65.1% | viability ([10]; at 1.25 µM, OCI-P5x cells, without rucaparib) 34.2% | viability ([10]; at 5 µM, OCI-C5x cells, with rucaparib 10 µM, 100% = cells with rucaparib alone) 49.6% | viability ([10]; at 5 µM, OCI-C5x cells, without rucaparib) 64.5% | viability ([10]; at 5 µM, OCI-P5x cells, with rucaparib 20 µM, 100% = cells with rucaparib alone) 58.3% | viability ([10]; at 5 µM, OCI-P5x cells, without rucaparib) 18.2%

Clc1ccc(COC(Cn2ccnc2)c2ccc(Cl)cc2Cl)c(Cl)c1 (centres undefined)
active: AC50 [1] 26300 nM | AC50 [4] 23500 nM | AC50 [6] 20900 nM
inactive: outcome [11]
